The values below come from PubChem BioAssay AID740 (SRMLSC, 2007).

The structures appear in SMILES notation. Among all 96,000 compounds or so, about 65 (0.07%) were called active. The sample holds actives, similar compounds and a random draw of the others, so the mix is not that of the screen. Unmarked numbers belong to inactive results. No stated cut-off is given here; in the data, active means inhibition above about 25%; inactive means the rest.

A short description of this test: unspecified inhibition readout at 50 µM (AID 740). The conditions noted are these: unspecified screen; hits give high values.
Consider `Cc1cc(C(=O)CSc2nnnn2-c2ccc(Cl)cc2)c(C)n1CC1CCCO1` (configuration not stated), for which the inhibition was 0.29%.

With `COc1c(C(C)C)cc(NC(C)=O)cc1C(C)C`, the inhibition was 87.4% (active).

Take `Cc1ccc(NC(=O)C2=C(O)c3ccccc3N(C)S2(=O)=O)cc1`: the inhibition result was “inactive”.

For `NC(=O)c1c(NC(=O)CSc2nnc(Cc3ccccc3)n2Cc2ccco2)sc2c1CCC2`, the inhibition was 27% (active).

For `Cc1ccc(NC(=O)C2=C(O)c3sccc3N(C)S2(=O)=O)cc1`, the inhibition was 1.91%.

On to `CC(C)(c1ccccc1)c1ccc(OCCn2cnc3ccccc3c2=O)cc1`, for which the inhibition result is “inactive”.

For `COc1cc2[nH]c(=O)n(CCC(=O)NC3CCCC3)c(=O)c2cc1OC`, the inhibition was 0.82%.

As to `CC(C)(C)OC(=O)NCCc1nnc(SCc2ccc(Cl)cc2Cl)o1`, the inhibition is 4.81%.

On to `Cc1c(C(=O)Nc2ccncc2)oc2ccccc12`, for which the inhibition result was “inactive”.

Consider `O=C(c1cc(-c2ccc(Cl)cc2)n(-c2cc(Cl)ccc2Cl)n1)N1CCOCC1`, for which the inhibition was 2.27%.

On to `CCc1c(C)[nH]c2nc3ccccc3n2c1=O`, for which the inhibition was 1.48%.

Take `CCOC(=O)c1cnn(-c2ccccc2)c1-n1cccc1C(=O)C(=O)Nc1ccccc1C(F)(F)F`: the inhibition is 74.2% (active).

As for `Cc1ccc(/C=C/C(=O)c2c(C)cc(C)[nH]c2=O)cc1`, the inhibition is 35.2% (active).

For `CCc1ccc(/C=C/C(=O)c2c(C)cc(C)[nH]c2=O)cc1`, the inhibition is 24.9%.

Regarding `CCn1c(N2CCN(CC(=O)c3c[nH]c4ccccc34)CC2)nc2c1c(=O)[nH]c(=O)n2C`, the inhibition was 0.91%.

With `CC(C)(C)OC(=O)N[C@@H](Cc1ccccc1)c1nnc(SCC(=O)O)o1`, the inhibition was 0.84%.

With `COc1ccc(OC)c(-n2c(SCC(=O)NCc3ccco3)nnc2-c2c[nH]c3ccccc23)c1`, the inhibition was 0.83%.

`O=C1CC(C(=O)Nc2ccccc2)C2(CCCCC2)O1` (configuration not stated): the inhibition is 1.6%.

As to `Cc1ccc(CNC(=O)CCS(=O)(=O)c2cccc3nsnc23)cc1`, the inhibition is 0.45%.

Take `COc1ccc(NS(=O)(=O)c2ccc(OC)c(N(C)S(=O)(=O)c3ccc(Cl)cc3)c2)cc1`: the inhibition was 25.8% (active).

`C=CCn1c(SCc2c(C)noc2C)nc2sc(C)c(C)c2c1=O`: the inhibition is 11.3%.

Consider `COc1ccc(C2C3=C(N=C4SCC(=O)N42)c2ccccc2CC3)cc1` (configuration not stated), for which the inhibition was 1.1%.

Consider `CCOC(=O)CC(=O)CSc1nnc2sc3ccccc3n12`, for which the inhibition was 6.25%.

Take `CC(C)(C)c1ccc(OCCn2ccccc2=O)cc1`: the inhibition was 25.3% (active).

Consider `Cc1c(NC(=O)c2c(F)c(F)c(F)c(F)c2F)c(=O)n(-c2ccccc2)n1C`, for which the inhibition is 0.88%.

Take `Cc1cc(C(=O)OCC(=O)Nc2ccc(S(=O)(=O)N3CCOCC3)cc2)c(C)o1`: the inhibition entry was “inactive”.

As for `COC(=O)C(C(=O)OC)C(C[N+](=O)[O-])c1ccc(OC)cc1` (configuration not stated), the inhibition entry is “inactive”.

With `COCCNC(=O)C(c1ccccc1C)N(CCOC)C(=O)Cn1nnc2ccccc21` (configuration not stated), the inhibition is 1.03%.

Take `Cc1nc2scc(-c3ccco3)c2c(=O)n1/N=C/N(C)C`: the inhibition is 25.3% (active).

As to `COc1ccc(NC(=O)N2CCn3c2nc2ccccc23)cc1`, the inhibition was 1.52%.

Take `COc1ccc(C(=O)C(CN2CCOCC2)c2ccccc2)cc1` (configuration not stated): the inhibition was 41.7% (active).

For the molecule `NS(=O)(=O)c1ccc(CCNC(=O)[C@@H]2CCCN2S(=O)(=O)c2ccccc2F)cc1`, the inhibition is 0.35%.

Turning to `Cc1nc2nc(-c3ccc(Cl)cc3)[nH]n2c(=O)c1Cc1ccccc1`, the inhibition was 2.76%.

Turning to `Cc1ccc(S(=O)(=O)N(CC(=O)NC2CCCCCC2)c2ccccc2F)cc1`, the inhibition result was “inactive”.

On to `Cn1nc([N+](=O)[O-])nc1Sc1nnc(-c2ccccc2)o1`, for which the inhibition was 28.3% (active).

Take `CN1CCN(S(=O)(=O)c2ccc(NC(=O)Cc3cccs3)cc2)CC1`: the inhibition result is “inactive”.

Turning to `O=C(CSc1ncccc1C(=O)O)NCCC1=CCCCC1`, the inhibition entry was “inactive”.

As for `O=C(O)c1ccc(CSCc2ccccc2F)o1`, the inhibition result was “inactive”.

As for `O=C(O)CSc1nnc(-c2ccncc2)n1-c1ccc(Cl)cc1`, the inhibition result is “inactive”.

As for `CC(C)c1cc(NC(=O)C(C)(C)C)cc(C(C)C)c1O`, the inhibition was 0.31%.

Take `Cc1cc(NS(=O)(=O)c2ccc(NC(=O)c3cc(-c4cccnc4)nc4ccc(Cl)cc34)cc2)no1`: the inhibition was 2.18%.

Consider `CN(C)c1cccc(C(=O)Nc2ccc3nc4n(c(=O)c3c2)CCCCC4)c1`, for which the inhibition is 26.5% (active).

Turning to `CC(C)c1ccc(C2NC(=O)NC3=C2CCc2ccccc23)cc1` (configuration not stated), the inhibition was 5.37%.

In the case of `Cn1cnnc1SCC(=O)c1ccc2c(c1)CCCC2`, the inhibition is 1.31%.

With `CC(=O)Nc1sc(C)c(C)c1C(=O)OC1CCOC1=O` (configuration not stated), the inhibition entry is “inactive”.

For `COCCn1c(SCC(=O)Nc2cc(C)cc(C)c2)nnc1C(C)C`, the inhibition is 1.46%.

As to `Cc1nc2ccc(NC(=O)C3CCN(S(=O)(=O)c4cccs4)CC3)cc2s1`, the inhibition is 30.7% (active).

For `Cc1noc(C)c1CSc1nc2sc(C)c(C)c2c(=O)n1-c1ccccc1`, the inhibition is 6.13%.

As to `Cc1ccn2c(NC(=O)c3ccccc3)c(-c3cccs3)nc2c1`, the inhibition entry is “inactive”.

As to `COc1ccc(-c2noc(CCN3C(=O)c4ccccc4C3=O)n2)cc1OC`, the inhibition is 0.08%.

As for `Cc1cccc(NC(=O)C2CC(=O)OC23CCCCC3)c1` (configuration not stated), the inhibition is 41.1% (active).

Regarding `Cc1ccc2nc(NC(=O)C3CCN(S(=O)(=O)c4cccs4)CC3)sc2c1`, the inhibition is 2.46%.

With `Cn1nc(C(=O)Nc2c(-c3ccccc3)nc3sccn23)c2ccccc2c1=O`, the inhibition was 2.2%.

Turning to `O=C(c1cnn2c(C(F)(F)F)cc(-c3ccc(Br)cc3)nc12)N1CCOCC1`, the inhibition is 1.01%.

For `CCS(=O)(=O)Nc1cc(-c2nc3cccnc3s2)ccc1C`, the inhibition is 0.46%.

`C=CCN(c1ccc(C(=O)N2CCCC2)cc1)S(C)(=O)=O`: the inhibition entry is “inactive”.

As to `c1ccc(CSc2nnnn2-c2cccc3ccccc23)nc1`, the inhibition is 3.06%.

Regarding `O=C(Nc1cccc(O)c1)c1noc2c1CCc1ccccc1-2`, the inhibition is 66.5% (active).

Consider `CCOc1ccc(NC(=O)NCCCN2CCCC2)cc1`, for which the inhibition is 0.93%.

For `COCCSc1ccccc1C(=O)N1CCOCC1`, the inhibition entry was “inactive”.

On to `CCOC(=O)C1C(=O)NC(c2ccccc2)=NC1c1ccc(C(C)C)cc1` (configuration not stated), for which the inhibition was 1.01%.

On to `Nc1nc(SCc2ccccc2)[nH]c(=O)c1-c1ccccc1`, for which the inhibition entry is “inactive”.

Consider `Cc1cccc(NC(=O)Cc2cccs2)n1`, for which the inhibition was 0.37%.

For `CC(NC(=O)c1ccc(F)cc1)c1ccccc1` (configuration not stated), the inhibition was 1.4%.

`CC(=O)Nc1ccc(Nc2ncnc3c2cnn3-c2cccc(C)c2)cc1`: the inhibition is 0.1%.

Take `O=C(c1cc(-c2ccc(Cl)cc2)n(-c2ccc(Cl)cc2)n1)N1CCOCC1`: the inhibition was 1.77%.

On to `O=C(COc1ccc(Cl)cc1Cl)N1CCN(C/C=C/c2ccccc2)CC1`, for which the inhibition was 1.2%.

Turning to `O=C(c1ccc(F)cc1)C(CN1CCOCC1)c1ccccc1` (configuration not stated), the inhibition entry was “inactive”.

`CCSc1nnc(-c2ccc(Cl)cc2Cl)o1`: the inhibition is 1.81%.

Take `CCN(CC)CCNc1ncnc2c1sc1nc(N3CCOCC3)c3c(c12)CC(C)(C)SC3`: the inhibition result is “inactive”.

Turning to `NC1C2CN(c3nc4c(cc3F)c(=O)c(C(=O)O)cn4-c3ccc(F)cc3F)CC12` (configuration not stated), the inhibition is 27.2% (active).

In the case of `Cc1nnc(SC(=O)N2c3ccccc3Sc3ccccc32)s1`, the inhibition was 30% (active).

By inhibition is commonly meant how much of the control response was suppressed.
